Laboratory results reported in PubChem BioAssay (EPA / NIEHS).
Values joined by “and” are separate entries in the source; they are usually repeats but may differ in a detail not shown here. Identical values can stand only once. More than one record can exist for a structure, and the calls need not agree. Active and inactive are the calls of the source. Rule for the calls: active = hit-call score of the fitted dose curve at least 0.9, where 1 is the maximum; inactive = score below 0.9.

read-out: Macrophage Inflammatory Protein-1 Alpha (MIP1a), CCL3 (gene 6348); experiment: BSK_IMphg_MIP1a: BioMAP Diversity Plus: IMphg Assay for Macrophage Inflammatory Protein-1 Alpha (MIP1a) Biomarker Activity (AID 2284255); details: primary human endothelial cells with macrophages
Procedure: BSK_IMphg is a cell-based, multiplexed-readout assay that uses venular endothelial cells and macrophages, a human vascular primary cell, with measurements taken at 24 hours after chemical dosing in a microplate: 96-well plate.BSK_IMphg_MIP1a is an assay component measured in the BSK_IMphg assay. It measures MIP-1a antibody related to regulation of gene expression using ELISA technology.Data from the assay component BSK_IMphg_MIP1a was analyzed at the endpoint, BSK_IMphg_MIP1a, in the positive analysis fitting direction relative to DMSO as the negative control and baseline of activity. Using a type of binding reporter, gain or loss-of-signal activity can be used to understand protein changes. To generalize the intended target to other relatable targets, this assay endpoint is annotated to the 'cytokine' intended target family, where the subfamily is 'inflammatory factor'.
The levels of cell surface (or secreted, indicated by the prefix "s") biomarker endpoints were measured by ELISA. Overt cytotoxicity to cells in confluent adherent cultures (all systems other than the BT system) was assessed by measuring total protein levels using sulforhodamine B (SRB) staining in parallel cultures at the time of biomarker measurements, indicated as SRB endpoints. For proliferation assays for adherent cell types, individual cell types are cultured at sub-confluence and relative cell numbers quantified by SRB staining at time points optimized for each system (48 h: 3C and CASM3C systems; 72 h: BT and HDF3CGF systems; 96 h: SAg system). SRB was performed by staining cells with 0.1% SRB after fixation with 10% TCA and reading wells at 560 nm.Viability and proliferation of PBMC (T cells) was quantified by Alamar Blue reduction for the SAg and BT systems. For PBMC viability (referred to as PBMC Cytotoxicity within the assay endpoint names), cells were plated (75,000/well in a 96-well plate) and then chemical samples added for 1 h before addition of activators, SEB and TSST-1 (20 ng/mL final concentration each). Cells were incubated for 90 h. Then, Alamar Blue (20 uL/well) (Invitrogen, Cat DAL1100) was added for 6 h, and the plates were read with a fluorescence microplate reader at 546/580 nm (excitation/emission). For PBMC proliferation, cells were plated and activated as above but incubated for only 16 h prior to addition of Alamar Blue. Plates were read after 6 h.

SMILES	outcome	AC50
OCC(F)(F)C(F)(F)C(F)(F)C(F)(F)C(F)(F)C(F)(F)C(F)(F)C(F)(F)C(F)(F)C(F)(F)C(F)(F)F	inactive	
O=S(=O)(O)C(F)(F)C(F)(F)C(F)(F)C(F)(F)C(F)(F)C(F)(F)C(F)(F)C(F)(F)C(F)(F)C(F)(F)F	inactive	
O=P(O)(O)CCC(F)(F)C(F)(F)C(F)(F)C(F)(F)C(F)(F)C(F)(F)F	inactive	
O=C(O)CCC(F)(F)C(F)(F)C(F)(F)C(F)(F)C(F)(F)F	inactive	835 nM (active)
O=C(O)CCC(F)(F)C(F)(F)C(F)(F)C(F)(F)C(F)(F)C(F)(F)F	inactive	7.18 µM (active) and 19.2 µM (active)
CN(CCO)S(=O)(=O)C(F)(F)C(F)(F)C(F)(F)C(F)(F)C(F)(F)C(F)(F)C(F)(F)C(F)(F)F	inactive	
O=C(O)C(F)(F)OC(F)(F)C(F)(F)OC(F)(F)C(F)(F)OC(F)(F)C(F)(F)C(F)(F)C(F)(F)F		36.5 µM (active) and 38.3 µM (active)
O=C(CC(=O)C(F)(F)C(F)(F)C(F)(F)F)c1cccs1		52.5 µM (active) and 24.1 µM (active)
CN(Cc1cnc2nc(N)nc(N)c2n1)c1ccc(C(=O)N[C@@H](CCC(=O)O)C(=O)O)cc1	inactive	
C=CC(=O)OCCC(F)(F)C(F)(F)C(F)(F)C(F)(F)C(F)(F)C(F)(F)C(F)(F)C(F)(F)F	inactive	
O=P(O)(O)CCC(F)(F)C(F)(F)C(F)(F)C(F)(F)C(F)(F)C(F)(F)C(F)(F)C(F)(F)F	inactive	
